Each structure is given as a SMILES string. Compounds without any hit were thinned out: in the full panel of roughly 83,000, 20% have a hit.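 Step 1: grow cells in 96-well plates. Step 2: add test compound at a single concentration. Step 3: incubate 48 h. Step 4: record percent growth.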 Unmarked numbers belong to inactive results. The source made the active and inactive calls. How the source made its calls: active means growth percent below 10; inactive means the rest.

In PubChem BioAssay (NCI) one finds growth data, which are given here for 14 compounds.

Common to all, as to test: NCI-60 one-dose screen, 48 h (100 = growth as untreated, 0 = no growth, -100 = all killed)
Assay [1] relates to HCT-15 colon. Particulars: 10 µM unless noted.
The subject of assay [2] is HT29 colon. Particulars: 10 µM unless noted.
For assay [3], the system named is SNB-75 CNS. Particulars: 10 µM unless noted.
For assay [4], the system named is SNB-19 CNS. Particulars: 10 µM unless noted.
Assay [5] concerns U251 CNS. Particulars: 10 µM unless noted.
In assay [6] the test system is PC-3 prostate. Particulars: 10 µM unless noted.
Assay [7] has as its system SK-MEL-5 melanoma. Particulars: 10 µM unless noted.
Assay [8] has as its system UACC-62 melanoma. Particulars: 10 µM unless noted.
For assay [9], the system named is LOX IMVI melanoma. Particulars: 10 µM unless noted.
Assay [10] has as its system SK-MEL-28 melanoma. Particulars: 10 µM unless noted.
In assay [11] the test system is SK-MEL-2 melanoma. Particulars: 10 µM.
The subject of assay [12] is EKVX NSCLC. Particulars: 10 µM unless noted.
The subject of assay [13] is SN12C renal. Particulars: 10 µM unless noted.
In assay [14] the test system is UO-31 renal. Particulars: 10 µM unless noted.
The subject of assay [15] is TK-10 renal. Particulars: 10 µM unless noted.
Assay [16] has as its system ACHN renal. Particulars: 10 µM unless noted.
Assay [17] has as its system CAKI-1 renal. Particulars: 10 µM unless noted.
Assay [18] deals with MOLT-4 leukemia. Particulars: 10 µM unless noted.
The subject of assay [19] is A498 renal. Particulars: 10 µM unless noted.
The subject of assay [20] is CCRF-CEM leukemia. Particulars: 10 µM unless noted.

For `Cc1nn(-c2nc3ccccc3[nH]2)c2c1C(c1ccc(OCc3ccc(F)cc3)cc1)CC(=O)N2` (stereo not given), the growth in assay [1] is 41.5%; in assay [2], 70.1%; in assay [3] it was 48.3%; in assay [4] it was 64.9%; in assay [5], 41.6%; in assay [6], 43.8%. For the same compound, the growth in [7] is 68.3%; in [8], 61.3%; in assay [9] it was 28%; in assay [10], 63%; in assay [11], 30.7%; in assay [12] it was 81.7%. Further, the growth in assay [13] is 55.4%; in assay [14] it was 36.9%; in assay [15] it was 56.1%; in [16], 48.2%; in assay [17], 66.2%; in assay [18], 7.48% (active).

As to `COc1cc(-c2cc(-c3ccc(Nc4ccnc5cc(Cl)ccc45)cc3)nc(N3CCOCC3)n2)cc(OC)c1OC`, the growth was -29.8% (active) in [1]; -21.8% (active) in assay [2]; -25.3% (active) in [3]; 28.8% in assay [4]; -57.1% (active) in assay [5]; -5.02% (active) in [6]. The growth in assay [7] is 28%; in assay [8], 70.1%; in assay [9] it was 4.79% (active); in [10], 7.13% (active); in assay [11], 83.9%; in [12] it was 30.9%. In addition, the growth in [13] was -11.9% (active); in assay [14] it was 37.5%; in [15], -75.9% (active); in [16], 16.7%; in [19], 102%; in assay [20], -4.98% (active). Moreover, the growth in [18] was 19.6%.

As for `CN1CCN(c2nc(NCCNc3ccnc4cc(Cl)ccc34)c3ccccc3n2)CC1`, the growth in [1] is 16.1%; in assay [2] it was 0.651% (active); in [3], 74.7%; in assay [4], 34.8%; in assay [5], 9.01% (active); in assay [6], 30.4%. Besides, the growth in assay [7] is -97.5% (active); in [8], -55.1% (active); in assay [9], -56% (active); in [10], -58.5% (active); in [11], -45.5% (active); in [12], 52.3%. In addition, the growth was 10.9% in [13]; -9.51% (active) in assay [14]; 16.5% in [15]; 5.61% (active) in assay [16]; 102% in [19]; 3.19% (active) in assay [20]. Besides, the growth in [18] is 6.2% (active).

With `COc1cc(-c2nc(C(=O)NCC(=O)O)nn2-c2ccc(Cl)cc2)cc(OC)c1OC`, the growth was 102% in [1]; 106% in assay [2]; 115% in [3]; 109% in [4]; 96.6% in assay [5]; 94.3% in assay [6]. The growth was 98.3% in assay [7]; 104% in assay [8]; 84.9% in [9]; 104% in assay [10]; 120% in assay [11]; 91.7% in assay [12]. For the same compound, the growth in assay [13] was 101%; in assay [14] it was 90.5%; in assay [15], 117%; in assay [16], 112%; in [19], 107%; in assay [20] it was 84.2%. Also, the growth in [18] is 100%.

For the compound `Oc1ccc(/C=N/Nc2nnc(N/N=C/c3ccc(O)cc3O)c3ccccc23)c(O)c1`, the growth in [1] was 7.14% (active); in [2], -35.3% (active); in assay [3] it was -46.9% (active); in assay [4], -1.04% (active); in [5], -25% (active); in assay [6], -50.8% (active). The growth in assay [7] is -17.7% (active); in assay [8] it was -94.8% (active); in [9], -51.4% (active); in assay [10], -43.3% (active); in assay [11], -58% (active); in [12], -18.4% (active). For the same compound, the growth in assay [13] is -28% (active); in assay [14], 0% (active); in [15] it was 10.5%; in assay [16], -3.24% (active); in assay [19] it was -61.1% (active); in assay [20], -51.4% (active). In assay [18], the growth is -26.9% (active).

Take `CC(CCCC(=O)O)c1ccoc1` (stereo not given): the growth is 102% in [1]; 95.5% in assay [2]; 92.6% in assay [3]; 111% in assay [4]; 109% in [5]; 98.4% in assay [6]. In addition, the growth in [7] was 106%; in [8], 107%; in assay [9] it was 97.8%; in [10], 109%; in assay [11], 105%; in assay [12], 96%. The growth in assay [13] was 105%; in assay [14], 86.2%; in [15] it was 98.3%; in assay [16] it was 111%; in assay [19] it was 110%; in assay [20], 109%. The growth in [18] was 109%.

In the case of `COC(=O)[C@@H](C)CNS(=O)(=O)N(c1cc(C(F)(F)F)cc(C(F)(F)F)c1)C1CCN(Cc2ccc(F)cc2)CC1`, the growth in assay [1] is 27.9%; in assay [2] it was 19.5%; in [3] it was 65.4%; in [4], 67.7%; in [5], 52.3%; in [6], 45.4%. The growth in assay [7] was 29.9%; in assay [8] it was 69.1%; in assay [9], 48.2%; in [10] it was 82.9%; in [11], 81.7%; in assay [12] it was 74.6%. Further, the growth in assay [13] was 36.8%; in [14], 44%; in assay [15] it was 89%; in assay [16], 86.4%; in assay [19], 66%; in assay [20], 56.6%. Moreover, the growth in assay [18] is 58.2%.

As for `Cc1cc2c(-c3nc4ccccn4c3NC3CCCCC3)c(O)c(O)cc2c(O)c1-c1c(C)cc2c(-c3nc4ccccn4c3NC3CCCCC3)c(O)c(O)cc2c1O`, the growth in assay [1] is 19.9%; in assay [2] it was 25.7%; in [3] it was 28%; in [4], 25.3%; in assay [5] it was 19.8%; in assay [6] it was 18.4%. For the same compound, the growth was 23.9% in assay [7]; -1.66% (active) in [8]; 27.4% in [9]; 38.9% in assay [10]; 38.9% in [11]; 27.1% in assay [12]. Besides, the growth in assay [13] was 33%; in assay [14], 35.3%; in assay [15] it was 27.5%; in assay [16] it was 18.8%; in [19] it was 71.4%; in assay [20] it was 23.5%. In addition, in [18], the growth is 43.6%.

As to `Nc1nc(=S)c2ncn(C3OC(COC(=O)c4ccc(Cl)cc4)C(OC(=O)c4ccc(Cl)cc4)C3OC(=O)c3ccc(Cl)cc3)c2[nH]1` (stereo not given), the growth in assay [1] was 95.5%; in assay [2] it was 87.9%; in assay [3], 76.7%; in assay [4] it was 86.9%; in assay [5] it was 38%; in [6], 84.9%. In addition, the growth in assay [7] is 65.7%; in assay [8], 94.1%; in assay [9], 90.5%; in assay [10] it was 82.4%; in [11] it was 94.5%; in assay [12], 71.4%. Also, the growth in assay [13] was 92.7%; in assay [14], 79.4%; in assay [15], 91.3%; in [16] it was 98.2%; in [19], 75%; in [20] it was 12.7%. Further, the growth in assay [18] was 65.1%.

For `O=C(Nc1ccc(C(=O)Nc2ccc(C3=NCCCN3)cc2)cc1)Nc1ccc(C2=NCCCN2)cc1`, the growth in [1] was 100%; in [2], 92.8%; in [3] it was 91%; in assay [4], 95.6%; in assay [5] it was 84.6%; in [6], 90%. Moreover, the growth in [7] was 54.7%; in [8], 82.7%; in [9] it was 85.8%; in assay [10], 105%; in assay [11], 62.8%; in [12], 61.4%. In addition, the growth was 91.6% in [13]; 82.6% in assay [14]; 96.7% in [15]; 86% in assay [16]; 119% in assay [19]; 70.9% in assay [20]. Further, in [18], the growth is 81.5%.

As to `O=C(c1ccccc1)C(c1ccccc1)N1CCOCC1` (stereo not given), the growth is 104% in assay [1]; 99.1% in [2]; 100% in assay [3]; 100% in assay [4]; 95.1% in assay [5]; 92.7% in [6]. Also, the growth in [7] was 102%; in [8], 105%; in [9], 98.2%; in [10], 105%; in assay [11] it was 91.1%; in assay [12] it was 99%. Further, the growth in [13] was 101%; in [14] it was 86.9%; in assay [15] it was 90%; in assay [16], 106%; in assay [19], 111%; in [20], 91.2%. Further, the growth in assay [18] is 94.3%.

Turning to `CCN1CCN(c2cc(C)nc(N(CCCNc3ccnc4cc(Cl)ccc34)Cc3cccs3)n2)CC1`, the growth in [1] is 3.14% (active); in assay [2], 1.82% (active); in assay [3] it was -5.92% (active); in assay [4], 12.5%; in assay [5] it was 0.735% (active); in assay [6], 32.8%. Moreover, the growth in [7] was -97.4% (active); in assay [8], -19.8% (active); in assay [9], -73.5% (active); in [10], -65.9% (active); in assay [11], -37.8% (active); in assay [12] it was 42.3%. Also, the growth in [13] was 39%; in assay [14] it was -76.1% (active); in assay [15], -41% (active); in [16], 7.79% (active); in assay [19], -13.7% (active); in assay [20], 1.95% (active). Besides, the growth in assay [18] is 5.24% (active).

In the case of `COc1cc(NCCN(CC(C)C)CC(C)C)c2ncc(C)cc2c1`, the growth in [1] was 34.2%; in [2], 86.1%; in assay [3] it was 95.3%; in assay [4], 85.3%; in [5], 67.9%; in assay [6] it was 47.8%. The growth is 23.6% in [7]; 53% in assay [8]; 15.5% in assay [9]; 79.7% in assay [10]; 74.8% in assay [11]; 74.9% in assay [12]. For the same compound, the growth was 74.7% in assay [13]; 64% in assay [14]; 139% in [15]; 77.7% in assay [16]; 113% in [19]; 86.4% in assay [20]. Further, in assay [18], the growth was 54.9%.

As for `COC(=O)c1[nH]cnc1/N=N/N(C)CCO`, the growth was 109% in assay [1]; 108% in assay [2]; 79% in [3]; 103% in assay [4]; 104% in assay [5]; 109% in assay [6]. Moreover, the growth in assay [7] was 102%; in assay [8], 101%; in [9] it was 101%; in assay [10] it was 117%; in assay [11], 108%; in assay [12], 97.9%. For the same compound, the growth was 102% in assay [13]; 84.9% in assay [14]; 129% in [15]; 103% in [16]; 121% in assay [19]; 102% in [20]. Moreover, in assay [18], the growth is 85.8%.
